Reference: PubChem BioAssay AID540362 (National Center for Advancing Translational Sciences (NCATS), 2011)
Records with an inconclusive call do not appear. Activity calls are given as the source filed them. Calls come from the whole dose curve; as a rule, active = well fitted cell-killing curve with a large enough effect; inconclusive = small, poorly fitted or top-dose-only effect; inactive = flat fitted curve, though single readings scatter.

assay: PC3M Cytotoxicity Assay for Compounds that Inhibit the Perinuclear Compartment; conditions: PC3M-GFP viability, ATPLite luminescence, 24 h
From the text: The perinucleolar compartment (PNC) is a non-membrane-bound nuclear subdomain that is associated with but structurally distinct from the nucleolus. The PNC is a heritable trait, in which the number of PNCs per cell in daughter cells often mimics that of their mother cells. The PNC is heterogeneous in shape, is stable through interphase, disassembles during mitosis, and reassembles in early G1. The PNC is concentrated with newly synthesized RNA polymerase III (pol III) RNAs (MRP RNA, RNAse P H1 RNA, hY RNAs[hY1, 2, 5], Alu RNA, and SRP [7SL] RNA) and RNA binding proteins (nucleolin, PTB, CUG-BP, KSRP, Raver1, Raver2, and Rod). […] Extensive in vitro studies have shown that the PNC is unique to tumor cells and preferentially forms in tumor cells derived from solid tissues. Examination of cancer cell lines from various origins and malignant capacities has shown that PNC prevalence correlates with the malignancy of tumors and has the potential to be developed as a pan-cancer prognostic marker. […] Although the PNC is associated with a DNA locus and a handful of components have been identified, much remains to be investigated regarding the structure and function of the PNC and its mechanistic link to cancer. We have previously shown that PNC prevalence reduction is a valid strategy to identify compounds that can be used to study the structure and function of the PNC. It is necessary, however, to create a screening platform that is able to test a large number of compounds in an automated fashion. Here we report the development and robustness of an automated whole-cell phenotypic image-based screening assay that is capable of identifying such compounds. We conducted a followup assay to measure the effect of the lead candidates on cell health by measuring ATP levels (ATPLite). The highly metastatic PC3M-GFP reporter cell line was used in this study. NIH Chemical Genomics Center [NCGC] NIH Molecular Libraries Probe Centers Network [MLPCN] MLPCN Grant: MH082371-01A2 Assay Submitter (PI): Sui Huang, Northwestern University, Feinberg School of Medicine, Cell and Molecular Biology, Chicago, Illinois.
1. Cells at a density of 75-90% confluency in T175 flasks were harvested using 7 ml TrypLE Express cell dissociation reagent. After dissociation (5 minutes room temperature incubation) 10 ml of complete media was added to the TrypLE/cell suspension. The liquid was transferred to a 50 ml Conical tube and cells were pelleted at 1000 RPM for 5 min. Supernatant was removed and cells were resuspended to a final density of 150-200 cells/ul in complete media. 2. Cells were plated in 5 ul volume (2000 cells/well) into 1536 well White solid bottom plates and allowed to recover and adhere at 37 C in a humidified 5% CO2 incubator for 4 hours. 3. After 4 hour incubation, compound libraries (23 nl of […] in columns 5-48) were transferred to the plates in duplicate using a 1536 well pintool. Camptothecin positive control (59 uM final) was added to column 2 and 1:3 dilutions of camptothecin was added to column 3. DMSO negative controls were present in columns 1 and 4. 4. After a 24 hour incubation in the 37 C incubator, all wells were treated with 3 ul of ATPLite reagent using a multidrop combi dispenser (ThermoFisher). Bubbles that formed during dispensing were removed by spinning the plates for 1 minutre at 1500 RPM on a table top centrifuge. 5. Luminescencent signal was detected on a Viewlux CCD based imager (PerkinElmer) with a clear filter and a 30 second integration time. The PC3M cell line stably expressing the PTB-GFP was provided by Sui Huang of Northwestern University. The media and cell culture reagents were purchased from Invitrogen (Carlsbad, CA), ATPLite came from PerkinElmer.

| Structure (SMILES) | Potency |
| --- | --- |
| N=c1c2c(-c3ccccc3)c(-c3ccccc3)n(Cc3ccco3)c2ncn1CCCn1ccnc1 | 25 µM (active) |
| N=c1c2c(-c3ccccc3)c(-c3ccccc3)n(Cc3ccco3)c2ncn1Cc1ccco1 | 19.9 µM (active) |
| N=c1c2c(-c3ccccc3)c(-c3ccccc3)n(Cc3ccco3)c2ncn1Cc1ccccc1 | 19.9 µM (active) |
| N=c1c2c(-c3ccccc3)c(-c3ccccc3)n(Cc3ccco3)c2ncn1CCO | 19.9 µM (active) |
| N=c1c2c(-c3ccccc3)c(-c3ccccc3)n(Cc3ccccc3)c2ncn1CCCn1ccnc1 | 19.9 µM (active) |
| CC(C)Cn1cnc2c(c(-c3ccccc3)c(-c3ccccc3)n2Cc2ccco2)c1=N | 19.9 µM (active) |
